In PubChem BioAssay AID2227 (Johns Hopkins Ion Channel Center, 2009) one finds B-score data, which are given here for 20 compounds.

Among all 310,000 compounds or so, about 1,300 (0.42%) were called active. The sample holds actives, similar compounds and a random draw of the others, so the mix is not that of the screen.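 How the source made its calls: active means B-score of calcium response area above 5 SD of library B-scores, with initial fluorescence ratio within 5 SD of library; inactive means the rest.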

The target in the assay is Short transient receptor potential channel 4 (Mus musculus) (UniProt Q9QUQ5). Nature of the assay: TRPC4 channel potentiators under submaximal DAMGO – cell-based, mouse TRPC4beta, HEK293 mu-opioid, Fluo-4 calcium, primary screen (AID 2227).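 On B-score: B-score of integrated fluorescence ratio over time as area under calcium response.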 Particulars: DAMGO EC20, Fluo-4 Ca2+ flux, at 10 µM; hits give high values.
Sequence of Short transient receptor potential channel 4 (Mus musculus) (Q9QUQ5 whole entry, looked up): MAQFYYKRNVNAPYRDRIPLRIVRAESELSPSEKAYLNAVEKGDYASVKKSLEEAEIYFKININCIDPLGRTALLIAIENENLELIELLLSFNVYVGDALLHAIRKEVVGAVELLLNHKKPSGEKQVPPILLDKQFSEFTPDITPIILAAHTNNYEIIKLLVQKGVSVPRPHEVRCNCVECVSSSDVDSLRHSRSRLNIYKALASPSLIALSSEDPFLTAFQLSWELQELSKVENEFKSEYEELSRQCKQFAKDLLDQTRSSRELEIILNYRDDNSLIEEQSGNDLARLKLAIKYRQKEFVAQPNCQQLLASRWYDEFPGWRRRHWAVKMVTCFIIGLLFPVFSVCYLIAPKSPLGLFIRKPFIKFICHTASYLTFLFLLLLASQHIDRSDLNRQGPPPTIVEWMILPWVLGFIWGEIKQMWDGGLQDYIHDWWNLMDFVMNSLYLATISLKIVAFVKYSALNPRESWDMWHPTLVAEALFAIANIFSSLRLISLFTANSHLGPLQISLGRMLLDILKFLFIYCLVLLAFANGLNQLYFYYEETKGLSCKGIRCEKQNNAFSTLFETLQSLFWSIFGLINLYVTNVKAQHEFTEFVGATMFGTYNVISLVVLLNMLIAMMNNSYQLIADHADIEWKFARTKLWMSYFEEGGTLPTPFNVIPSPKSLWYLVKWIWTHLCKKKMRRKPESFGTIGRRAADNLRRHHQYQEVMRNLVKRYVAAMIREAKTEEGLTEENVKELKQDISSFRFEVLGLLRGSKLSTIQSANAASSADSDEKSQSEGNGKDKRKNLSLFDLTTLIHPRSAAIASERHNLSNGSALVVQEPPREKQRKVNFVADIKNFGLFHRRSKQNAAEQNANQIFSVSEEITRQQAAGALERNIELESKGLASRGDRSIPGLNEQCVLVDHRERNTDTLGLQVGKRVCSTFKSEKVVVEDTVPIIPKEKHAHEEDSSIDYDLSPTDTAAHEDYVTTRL
As for `COC(=O)C(O)(c1ccc(NC(=O)c2ccco2)c(OC)c1)C(F)(F)F` (stereo not given), the B-score is 12 (active). `Cc1ccc(-c2nc3ccccc3c(=O)n2-c2ccc(Br)cn2)cc1`: the B-score is 12 (active). `CN(C)C(=O)Oc1ccc2c(c1)O/C(=C\c1ccccc1)C2=O`: the B-score entry is “inactive”. Regarding `O=C(Cc1ccccc1[N+](=O)[O-])N1CCN(Cc2ccc3c(c2)OCO3)CC1`, the B-score entry is “inactive”. Regarding `CCN1CC2C3CCC(C)(O3)C2C1` (stereo not given), the B-score is 15 (active). On to `O=c1c2ccccc2nc(-c2ccccc2)n1-c1ccccn1`, for which the B-score result is “inactive”. On to `Cc1ccc2c(c1)=C/C(=C\c1c(O)[nH]c(=O)[nH]c1=O)C(=O)N=2`, for which the B-score entry is “inactive”. Regarding `Cc1ccc(N(C)C(=O)Oc2cccc3ccc(C)nc23)cc1`, the B-score entry is “inactive”. Take `CC(=NCc1ccc2c(c1)OCO2)c1c(O)[nH]c(=O)[nH]c1=O`: the B-score result was “inactive”. Turning to `Cc1cc2ccccn2c1C(C[N+](=O)[O-])c1c(F)cccc1Cl` (stereo not given), the B-score result was “inactive”.

Regarding `O=C(Cn1c(=O)n(CC2CS2)c2ccccc21)N1CCCCC1` (stereo not given), the B-score result is “inactive”. Next, `COc1ccccc1C1=NCc2nnc(CSC)n2-c2ccc(Cl)cc21`: “inactive”; `CCOC(=O)C(O)(c1ccc(NC(=O)c2ccco2)c(OC)c1)C(F)(F)F` (stereo not given): “inactive”; `COC(=O)C1=C(c2cc3ccccc3s2)C[C@@H]2CC[C@H]1N2C(=O)NCCO`: “inactive”. For the compound `CCOC(=O)C(O)(c1ccc(N)c(OC)c1)C(F)(F)F` (stereo not given), the B-score result was “inactive”. With `O=c1c2ccccc2nc(-c2ccco2)n1-c1ccc(Br)cn1`, the B-score result is “inactive”. In the case of `O=c1[nH]c(=S)n(C2CC2)c(O)c1/C=N/N1CCOCC1` it was “inactive”; in that of `CCN1CCN(Cc2cc(OC)c3c(c2)OCO3)CC1`, 11 (active); in that of `CNC(=O)O/N=C(\N)Cc1csc2ccccc12`, “inactive”. Next, `Fc1ccc(N2CCN(Cc3ccc4c(c3)OCO4)CC2)cc1`: “inactive”.
